PP1 inh: counter-screen for PP5 inhibitors: inhibitors of human PP1-alpha | P62136 | purified PP1alpha, OMFP fluorescence | inhibition, % at 6.7 µM | 320,000 tested, 0.9% active | AID 2235;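 active = inhibition above the mean inhibition of all tested compounds plus 3 SD, computed separately for each screening campaign, cut at about 15% in these data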
pPAFAH FP inh: pPAFAH (human) enzyme inhibition | Q13093 | recombinant pPAFAH, FP-rhodamine probe fluorescence polarization | inhibition, % at 3.39 µM | 330,000 tested, 1.5% active | AID 463082;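 active = inhibition above the mean inhibition across the screen plus 3 SD, cut at about 25% in these data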;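 also: inhibitors block binding of the rhodamine activity-based probe so polarization drops; 0% = enzyme with DMSO and 100% = wells lacking pPAFAH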
PP5 primary: inhibitors of human protein phosphatase 5 (PP5); 320,000 tested, 0.18% active; inhibition, % at 6.7 µM; P53041; purified PP5c, OMFP substrate fluorescence;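 active = inhibition above the campaign's mean inhibition across all tested compounds plus 3 SD, cut at about 9.5% in these data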;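 also: 0% = DMSO only and 100% = 100 µM cantharidin control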
PAFAH2 inh: inhibitors of human PAFAH2; Q99487; recombinant PAFAH2, FP-rhodamine activity probe, fluorescence polarization; inhibition, % at 3.39 µM; 340,000 tested, 0.99% active;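 active = inhibition above the mean over all tested compounds plus 3 SD, cut at about 30% in these data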;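 also: inhibitors block probe labeling of enzyme so polarization drops; 0% = enzyme with DMSO and 100% = wells lacking PAFAH2 protein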
PAFAH1B3 inh: PAFAH1B3 (human) inhibition; recombinant PAFAH1B3, FP-rhodamine probe, fluorescence polarization; inhibition, % at 3.39 µM; 340,000 tested, 0.28% active; AID 492972;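 active = inhibition above the screen-wide average of all tested compounds plus 3 SD, cut at about 25% in these data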;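 also: 0% = enzyme with DMSO only and 100% = wells lacking PAFAH1B3 protein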
Target sequence (Q15102 whole entry, looked up): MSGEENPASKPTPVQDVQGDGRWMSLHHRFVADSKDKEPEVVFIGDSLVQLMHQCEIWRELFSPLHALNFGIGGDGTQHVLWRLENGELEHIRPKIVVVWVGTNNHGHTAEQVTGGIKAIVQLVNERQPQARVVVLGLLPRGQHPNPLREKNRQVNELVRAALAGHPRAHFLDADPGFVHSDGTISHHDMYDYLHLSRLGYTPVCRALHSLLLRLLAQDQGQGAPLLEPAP
PAFAH1B2 inh: blocks human PAF acetylhydrolase 1b catalytic subunit 2; P68402; recombinant PAFAH1B2, FP-rhodamine activity probe, fluorescence polarization; inhibition, % at 3.39 µM; 340,000 tested, 1.2% active;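 active = inhibition above the mean of all tested compounds plus 3 SD, cut at about 24% in these data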;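 also: 0% = enzyme with DMSO and 100% = wells lacking PAFAH1B2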
PP5 inh confirm: confirmation of human PP5 phosphatase inhibitors | shares compounds with PP5 primary | Purified PP5, fluorogenic phosphatase substrate, fluorescence | inhibition, % at 6.7 µM | 460 tested, 22% active; in the data active = inhibition above about 9.5%
PP1 inh counter: PP1 phosphatase inhibition, counter-screen for PP5 inhibitors; shares compounds with PP5 primary; AID 2355; inhibition, % at 6.7 µM; 460 tested, 4% active; PP1 enzyme, fluorescent phosphatase substrate; in the data active = inhibition above about 16%
* hit, by the source's call; . = no result shown. Most compounds without a hit are left out; they make up all but 3.4% or so of the library.

SMILES	PP1 inh	pPAFAH FP inh	PP5 primary	PAFAH2 inh	PAFAH1B3 inh	PAFAH1B2 inh	PP5 inh confirm	PP1 inh counter
O=C(NC1(O)C(=O)c2ccccc2C1=O)c1ccc(C(F)(F)F)cc1	5.6	0.2	17.9*	.	.	.	37.9*	12.6
CCCCCCOc1ccc(C(=O)n2cnc(N)n2)cc1	7.0	14.7	12.1*	-2.8	-9.1	2.7	3.0	7.5
COc1ccc(-c2n[nH]c(C)c2-c2ccc(Cl)cc2)c(O)c1OC	5.5	32.5*	10.2*	-0.9	4.5	6.0	3.6	5.2
COC(CNC(=O)c1ccc(CS(=O)(=O)c2ccccc2)o1)OC	1.5	1.0	13.9*	2.4	2.5	3.0	-3.2	-4.4
Cc1c(C(=O)NCCNc2ncc(C(F)(F)F)cc2Cl)cccc1[N+](=O)[O-]	1.7	5.4	0.6	-3.0	1.3	4.5	.	.
CCN(CC)CCN(Cc1cc2cc3c(cc2[nH]c1=O)OCO3)C(=S)NCCCOC	0.6	2.4	11.8*	1.2	7.0	-2.7	-4.9	-4.2
Nc1ncc(Br)cc1S(=O)(=O)Nc1cc(C(F)(F)F)cc(C(F)(F)F)c1	7.8	12.7	9.6*	3.0	6.1	26.0*	5.1	11.9
CCCN(CC(=O)Nc1ccccc1C)C(=O)/C=C/c1ccc(S(=O)(=O)N2CCCCCC2)cc1	-3.9	7.0	0.1	4.3	7.5	6.0	.	.
CCOc1ccc(-c2n[nH]c(C)c2Oc2ccccc2OC)c(O)c1	4.2	10.7	10.7*	1.5	13.6	-5.6	6.0	4.3
CCN(CC(=O)Nc1ccc(NC(C)=O)cc1)CC(=O)Nc1cccc(Cl)c1	-0.2	3.4	9.8*	0.7	-6.0	-1.3	-3.0	-2.0
C=C(C)C(=O)Nc1cccc(C2=NOC3(C2)C[C@@H](C(N)=O)N(C(=O)C(=C)C)C3)c1 (stereo partly drawn)	5.2	-0.8	1.1	2.6	14.4	4.1	.	.
O=C(Nc1ccccc1N1CCOCC1)C1CCCCN1S(=O)(=O)c1ccccc1 (stereo not drawn)	-0.1	-1.1	0.5	-4.0	2.7	12.2	.	.
CCn1nc([N+](=O)[O-])c(C(C#N)c2nc3ccccc3n2C)c(Cl)c1=O (stereo not drawn)	-5.9	13.8	3.4	11.4	12.0	8.7	.	.
COc1cc(C=O)ccc1OCCSc1ccc(Cl)cc1	0.5	20.9	15.2*	0.7	1.4	55.5*	-1.1	-1.1
Cc1cc(NS(=O)(=O)c2ccc(Nc3nc(-c4ccc(C)c(C)c4)cs3)cc2)no1	3.7	34.3*	10.8*	24.8	-1.9	8.2	5.4	9.1
Cc1ccc(OCC(O)CN2CCN(CC(O)COc3ccc(C)cc3)CC2)cc1 (stereo not drawn)	-1.6	6.3	0.4	0.1	6.8	-4.2	.	.
CCOP(=O)(OCC)C(NC(=O)Nc1ccc(Cl)cc1)C(N)=O (stereo not drawn)	2.3	-3.7	0.8	-0.2	5.4	-2.1	.	.

Compound activity as filed in PubChem.
